In PubChem BioAssay AID618 (Sanford-Burnham Center for Chemical Genomics, 2007):
About 540 (0.62%) of roughly 87,000 compounds were called active. How the calls were made is not given here. Only a selection was taken, and actives are over-represented in it overall. Measured potencies and affinities stand elsewhere.

Assay: MT1-MMP gene expression reporter suppression – cell-based, luciferase reporter, luminescence (AID 618);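 further: actives suppress MT1-MMP promoter-driven transcription so potencies describe inhibitors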
Details: MT1-MMP promoter luciferase reporter cells

| SMILES | outcome |
| --- | --- |
| CC1C(=O)CCN(C(C)(C)C)C1C (stereo not drawn) | inactive |
| CN(C)c1ccc(-c2nc3ccccc3n2C)cc1 | active |
| CCOc1ccc(-c2nnc3n2N=C(c2ccc(OC)cc2)CS3)cc1 | inactive |
| COc1cc(/C=N/O)ccc1OCc1ccc(C(=O)O)cc1 | active |
| COc1cccc(-n2nnnc2SCC(=O)NC2CCCC2)c1 | inactive |
| Fc1ccc(-c2nnc(NC3=NCCCCC3)o2)cc1 | active |
| CCOC(=O)N1CCC(NC(=O)c2ccc3c(c2)sc2nc(-c4cccc(OC)c4)cn23)CC1 | inactive |
| Cc1noc(C)c1CSc1nc2[nH]ncc2c(=O)n1-c1ccccc1 | active |
| Cc1ccn(Cc2n[nH]c(=S)n2Cc2ccccc2)n1 | inactive |
| O=C(NCC(c1cccnc1)N1CCOCC1)c1ccc2c(c1)OCO2 (stereo not drawn) | inactive |
| O=C(N1CCN(c2ccccn2)CC1)N1c2ccccc2Sc2ccccc21 | active |
| Nc1cccc(-c2nc3ccccc3s2)c1 | inactive |
| CCOc1cccc2cc(-c3nnc(-c4ccccc4)o3)c(=O)oc12 | inactive |
| COc1ccc(-c2nnc(SCC(=O)N3c4ccccc4Sc4ccccc43)o2)cc1 | inactive |
| Cc1cccc(N2CCN(C(=O)c3ccncc3)CC2)c1C | inactive |
| O=C(CSc1nnc(COc2ccc(F)cc2)o1)N1c2ccccc2CCc2ccccc21 | inactive |
| NC(=O)c1cnn2c(C(F)(F)F)cc(-c3ccc(F)cc3)nc12 | inactive |
| CCCCCOC(=O)CSc1n[nH]c(=O)[nH]c1=O | inactive |
| Cc1cc(C(=O)CN2C(=O)C3CC=CCC3C2=O)c(C)n1-c1ccccc1 (stereo not drawn) | inactive |
| CNC(=O)C1CCCN1S(=O)(=O)c1ccc(OC)cc1 (stereo not drawn) | inactive |
| COc1ccc(OC)c(Nc2nc(N)nc(-c3cc4ccccc4o3)n2)c1 | inactive |
| COc1ccc(-c2nc(-c3ccccc3)c(-c3cc([N+](=O)[O-])ccc3C)[nH]2)cc1O | inactive |
| COc1ccc(-c2cc(N)n(S(=O)(=O)c3c(F)c(F)c(F)c(F)c3F)n2)cc1OC | active |
| OC(CCN1CCCC1)(c1ccccc1)C1CCCCC1 (stereo not drawn) | inactive |

| SMILES | outcome |
| --- | --- |
| CCOc1cc(C(=O)N2CCc3cc(OC)c(OC)cc3C2)ccc1OC(F)F | active |
| Cc1cc(NCCCn2ccnc2)n2nc(C)c(-c3ccccc3)c2n1 | inactive |
| CC(CN1CCOCC1)C(=O)c1ccccc1 (stereo not drawn) | inactive |
| CCOc1ccccc1N(C(=O)CNS(=O)(=O)c1ccccc1)C(CC)C(=O)NCc1ccco1 (stereo not drawn) | inactive |
| CC(=O)CSc1nc2ccccc2s1 | inactive |
| COc1ccc(C(=O)NC(=O)Nc2cc(C)ccn2)cc1 | active |
| Cc1ccc2oc(Nc3nc(C)cc(C)n3)nc2c1 | inactive |
| CCOC(=O)Nc1sc(C(=O)N(CC)CC)c(C)c1C(=O)OCC | inactive |
| COc1ccc(-c2cn3c(n2)CCC3)cc1 | inactive |
| CCCCOC(=O)C1C2C=C[C@]3(CN(CCCOC)C(=O)[C@H]13)O2 (stereo partly drawn) | inactive |
| CCC(CO)Nc1ncnc2c1cnn2-c1ccc(OC)cc1 (stereo not drawn) | inactive |
| CCOc1cc(/C=N/n2cnnc2)c(Br)cc1O | active |
| CCN(CC)S(=O)(=O)c1ccc2nc(NC(=O)c3cccs3)sc2c1 | inactive |
| CC(=O)c1cnc2cc(-c3ccc(Cl)cc3)nn2c1C | inactive |
| Cc1ccc(-c2cn3nc(C)c(C)nc3n2)cc1 | active |
| Cc1c(C(=O)OCC2CCCO2)[nH]c2c1C(=O)CC(c1ccco1)C2 (stereo not drawn) | inactive |
| O=C1CC(c2ccc(S(=O)(=O)N3CCCCC3)cc2)CN1 (stereo not drawn) | inactive |
| COc1ccc(-c2cc(C(F)(F)F)nc(S(C)(=O)=O)n2)cc1OC | inactive |
| COCCn1c(SCC(=O)N2CCC(C)CC2)nc2ccccc2c1=O | inactive |
| Cc1ncsc1C(=O)Nc1nc2c(s1)CC(C)CC2 (stereo not drawn) | inactive |
| CCOC(=O)c1c(C)oc2cc3c(C(=O)OCC)c(C)oc3cc12 | inactive |
| Cc1ccc(-n2ncc3c(NCCCOC(C)C)ncnc32)c(C)c1 | inactive |
| CN(C)c1ccc(NC(=O)CN2CCC(C(=O)c3ccc(F)cc3)CC2)cc1 | inactive |
| CN(C)CCCN1c2ccccc2Sc2ccc(C(F)(F)F)cc21 | inactive |

| SMILES | outcome |
| --- | --- |
| CN(C)C(=O)CSc1nnc2sc3ccccc3n12 | inactive |
| O=C(O)CNS(=O)(=O)c1cc(Cl)c(Cl)cc1Cl | inactive |
| CCN(CC)S(=O)(=O)c1ccc(C2CNC(=O)C2)cc1 (stereo not drawn) | inactive |
| COc1cc(C(=O)N2CCN(c3cc(Cl)ccc3Cl)CC2)cc(OC)c1OC | active |
| Cc1ccc2ccc(C3C(=O)c4ccccc4C3=O)nc2c1 | inactive |
| CSc1ccccc1N=CC1=C(O)CC(C)(C)CC1=O | inactive |
| CNC(=O)[C@@]1(Cc2ccccc2)C=C[C@@H](C)N1C(=O)OC | inactive |
| O=C(CSc1nc2ccsc2c(=O)n1NC(=O)c1ccccc1)NCc1ccco1 | inactive |
| Cc1ccc(C(=O)N/N=C/c2sc(=O)n(Cc3cccc(C(=O)O)c3)c2Cl)cc1 | inactive |
| CC(=O)N=c1sc2ccccc2n1C | inactive |
| Cc1cc(N2CCCCC2)n2ncc(-c3ccccc3)c2n1 | inactive |
| CC1=CC(C)(C)N2C(=O)C3(C(C#N)=C(N)Oc4cc(O)ccc43)c3c(C)c(C)cc1c32 (stereo not drawn) | inactive |
| NC(=O)c1ccccc1-c1nc(-c2ccccc2)no1 | inactive |
| O=C1CCC([N+](=O)[O-])C(c2ccccc2Cl)N1 (stereo not drawn) | inactive |
| O=C(c1cccs1)N(Cc1ccco1)c1nc(-c2ccc(F)cc2)cs1 | inactive |
| c1ccc2sc(-c3ccc4c(c3)OCO4)nc2c1 | inactive |
| CCN(CC)C(=O)C(C)N(C#N)c1nc(NC(C)C)nc(NC(C)C)n1 (stereo not drawn) | inactive |
| O=S(=O)(Nc1ccc(-c2nc3cccnc3s2)cc1)c1cccs1 | inactive |
| O=C(Nc1cccc(-c2cnc3ccccc3n2)c1)c1ccco1 | inactive |
| c1coc(-c2nnc(NC3=NCCC3)o2)c1 | inactive |
| CC1=C(C)/C(=N\OS(=O)(=O)c2ccccc2)C=CC1=O | inactive |
| NC(=O)C1(N2CCCCC2)CCN(c2nc(-c3ccccc3)cs2)CC1 | inactive |
| COc1ccccc1NC(=O)CSc1nnc(-c2ccco2)o1 | inactive |
| Cc1csc2nc(CSc3ccc(Cl)cc3)cn12 | inactive |

| SMILES | outcome |
| --- | --- |
| Cc1c(C(=O)OC2CCCC2)[nH]c2c1C(=O)CC(c1ccco1)C2 (stereo not drawn) | active |
| O=C(c1cccc(Cl)c1)N1CCN(c2ccccn2)CC1 | inactive |
| Cn1ncc(N=Cc2ccc([N+](=O)[O-])cc2)c1C(=O)N1CCOCC1 | inactive |
| COc1cc(C2C(C#N)=C(N)Oc3cc(C)oc(=O)c32)cc2c1OCO2 (stereo not drawn) | inactive |
| Cc1ccc(C(=O)Nc2cccc(C(=O)N3CCN(C)CC3)c2)cc1 | inactive |
| COC(=O)c1sc(NC(=O)COc2ccc(OC)cc2)nc1C | inactive |
| O=C(CSc1nnc(-c2ccc3c(c2)OCCO3)o1)N1CCCC1 | inactive |
| CCCCn1c(SCC(=O)N2CCOCC2)nnc1-c1cccs1 | inactive |
| O=C1/C(=C\c2ccc3ccccc3c2)CCCc2ccccc21 | inactive |
| COC(=O)[C@@]1(Cc2ccc(OC)cc2)[C@H]2c3cc(C(=O)N4CCCC4)n(CCF)c3C[C@H]2CN1C(=O)c1ccccc1 | inactive |
| Cc1cccc(N2CCN(C(=O)c3cc4c(=O)n(C)c5ccccc5c4n3C)CC2)c1C | inactive |
| O=C(O)CCc1nn2cnc3sc4c(c3c2nc1=O)CCCC4 | inactive |
| COc1ccc(CC(=O)N2CCC(Nc3nc4ccccc4n3Cc3ccc(F)cc3)CC2)cc1 | inactive |
| Cc1ccc2ccccc2c1COC(=O)c1nonc1N | inactive |
| COC(=O)CSc1cc(C(=O)c2nccn2C)c2ccccc2n1 | inactive |
| CCOC(=O)C1C(=O)NC(N2CCN(Cc3ccccc3)CC2)=NC1c1ccccc1 (stereo not drawn) | inactive |
| N=c1n(CCN2CCOCC2)c2ccccc2n1Cc1ccccc1Br | inactive |
| Oc1c(C(Nc2nc3ccccc3s2)c2ccco2)ccc2cccnc12 (stereo not drawn) | inactive |
| C=CCn1c(COc2cccc3ccc(C)nc23)nnc1SCC(=O)O | inactive |
| O=C(Cn1c(NCCO)nc2ccccc21)c1cccs1 | inactive |
| Cc1cc(C(=O)Cn2nnc(-c3ccc(Cl)cc3)n2)c(C)n1CC1CCCO1 (stereo not drawn) | inactive |
| COc1ccccc1-c1cc(C(F)(F)F)nc(S(=O)(=O)CCCC(=O)N2CCCCC2C)n1 (stereo not drawn) | inactive |
| C=C(c1ccc(OC)cc1)c1ccc(OC)cc1 | inactive |
| CC1CC(C)CN(C(=O)CSc2nnc(-c3ccc(Cl)cc3)o2)C1 (stereo not drawn) | inactive |

| SMILES | outcome |
| --- | --- |
| c1ccc(-c2noc(-c3cccc4ccccc34)n2)nc1 | active |
| COc1ccc(NC(=O)c2cc(=O)c3ccccc3o2)cn1 | inactive |
| O=c1c2c(nc3cc(-c4ccccc4)[nH]n13)CCC2 | inactive |
| CN1/C(=C/C=N/n2cnnc2)C(C)(C)c2ccccc21 | inactive |
| COc1ccc2[nH]c3c(c2c1)CCn1c-3nc2ccccc2c1=O | active |
| CCCNC(=O)NC(C)C12CC3CC(CC(C3)C1)C2 (stereo not drawn) | inactive |
| COc1ccc2sc(NC(C)=O)nc2c1 | inactive |
| COc1ccc(-c2nnn(CC(=O)NCc3ccccc3)n2)cc1OC | inactive |
| COCCNC(=O)Nc1ccc2nc(C)sc2c1 | inactive |
| CCn1c(COc2cccc(C)c2)nnc1SCC(=O)Nc1cccc(C(=O)OC)c1 | inactive |
| O=C1[C@@H]2C(c3ccccc3Cl)=NO[C@@H]2C(=O)N1Cc1ccccc1 | inactive |
| CCCc1ccc(-c2ccc(C(=O)O)cc2)nc1 | inactive |
| COc1cccc2c1C(=O)c1c(O)c3c(c(O)c1C2=O)C[C@@](O)(C(=O)CO)C[C@@H]3O[C@H]1C[C@H](N)[C@H](O)[C@H](C)O1 | inactive |
| COc1ccccc1/C=N/NC(=O)C1=NNC(c2ccccc2)(c2ccccc2)C1 | inactive |
| C/C(=N/NC(=O)c1cc(C(C)C)[nH]n1)c1cccs1 | inactive |
| CCOC(=O)C1CCN(Cc2ccccc2C)CC1 | inactive |
| O=C1/C(=C/c2ccccc2)CCCc2ccccc21 | inactive |
| CSc1ccccc1C(=O)Nc1nccs1 | inactive |
| O=C(O)c1ccc(COc2ccc(CO)cc2Cl)cc1 | inactive |
| COc1cc2c(cc1OC)C1Cc3ccc(OC)c(OC)c3CN1CC2 (stereo not drawn) | inactive |
| O=C(CSc1ccccc1)Nc1ccncc1 | inactive |
| Cc1nn(C)c(C)c1CN(C)C(=O)c1cc2n(n1)C(C(F)(F)F)CC(c1cccs1)N2 (stereo not drawn) | inactive |
